The record followed here is PubChem BioAssay AID504847 (National Center for Advancing Translational Sciences (NCATS), 2011).

Molecules are shown by their SMILES. Hit rate of the full screen: of about 400,000 compounds, about 3,700 (0.93%) were called active. Not shown: some 3% with an inconclusive outcome. This is one part of a sample in which actives are shown more often than they occur. Values without a mark were called inactive. Calls follow the shape of the dose curve; as a rule, active = well fitted inhibition curve with a large enough effect; inconclusive = small, poorly fitted or top-dose-only effect, or another doubt; inactive = no such curve, though single readings can be large or run the other way.
% is scaled to controls: 0 for no effect and ±100 for the full control effect; potency is read from the fitted curve at half-maximal effect.

Vitamin D3 receptor (Homo sapiens), sequence (P11473 whole entry, looked up): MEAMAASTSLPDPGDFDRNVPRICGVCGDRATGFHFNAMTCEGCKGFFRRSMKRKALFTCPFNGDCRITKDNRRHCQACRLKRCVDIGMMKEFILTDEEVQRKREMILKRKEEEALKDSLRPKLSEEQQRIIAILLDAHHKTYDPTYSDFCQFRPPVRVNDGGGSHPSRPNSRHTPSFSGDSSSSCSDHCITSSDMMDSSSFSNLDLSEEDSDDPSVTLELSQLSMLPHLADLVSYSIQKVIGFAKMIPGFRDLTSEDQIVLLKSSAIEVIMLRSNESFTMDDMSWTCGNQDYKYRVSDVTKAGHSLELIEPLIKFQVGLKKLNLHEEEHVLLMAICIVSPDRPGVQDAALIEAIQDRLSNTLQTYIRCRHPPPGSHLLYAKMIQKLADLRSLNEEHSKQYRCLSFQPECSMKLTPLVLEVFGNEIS

This test addresses Vitamin D3 receptor (Homo sapiens) (UniProt P11473). Briefly: Inhibitors of the vitamin D receptor (VDR): qHTS. The following applies: VDR-SRC2-3 peptide fluorescence polarization, 2 h; max response, negative = inhibition: hits give low values. An outline of the steps: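 FP read-out; VDR + SRC2-3 coactivator peptide; 23 nl compound by pintool; 2 h RT incubation; reagents held at 4 deg C, protected from light.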
(In qHTS, concentration-response curves come from the screen itself.)
As for `Nc1ncc(S(=O)(=O)Nc2ccc(OC(F)(F)F)cc2)cn1`, the max response, negative = inhibition is 5.75%.
For `COc1cc(/C=N/O)cc(Br)c1OCc1cccc(Cl)c1`, the max response, negative = inhibition is 4.44%.
Still for that read-out and setting: the result for `CCOC(=O)c1sc(NC(=O)/C=C/c2ccc(C(C)C)cc2)c(C(=O)OCC)c1C` reads -21.4%; that for `O=C(Nc1cccc(-c2nc3ccccc3o2)c1)c1cccc(Br)c1`, 4.46%.
For the compound `CCOc1cc(C(=S)N2CCOCC2)ccc1O`, the Potency was 79.4 µM (active).
With `COc1ccccc1CNC(=O)Cn1nc(C)c2nn(-c3ccc(Cl)cc3)c(C)c2c1=O`, the max response, negative = inhibition was 3.2%.
With `CC(CNC(=O)Cn1cnc2c(OCc3ccccc3)ncnc21)c1ccccc1` (stereo not drawn), the max response, negative = inhibition is -7.14%.
On to `CC(Sc1nnnn1C1CCCCC1)C(=O)O` (stereo not drawn), for which the Potency is 79.4 µM (active).
Regarding `COc1ccc(Br)cc1/C=N/Nc1ccc(S(=O)(=O)Nc2ccccc2C(=O)O)cc1[N+](=O)[O-]`, the Potency is 79.4 µM (active).
As to `Cc1ccc2nc(-c3ccc(C)c(NC(=O)Cc4ccccc4)c3)oc2c1`, the max response, negative = inhibition is -21.8%.
On to `COc1ccccc1CNC(=O)c1ccc(NC(=O)N2CC(C)Sc3ccccc32)cc1` (stereo not drawn), for which the max response, negative = inhibition was -3.93%.
Still for that read-out and setting: next, `COc1cc2c(cc1OC)[C@@H](Cc1cc(OC)c(OC)c(OC)c1)[N+](C)(CCCOC(=O)CC/C=C/CCC(=O)OCCC[N+]1(C)CCc3cc(OC)c(OC)cc3[C@H]1Cc1cc(OC)c(OC)c(OC)c1)CC2` (stereo partly drawn): 3.39%.
Turning to `COc1ccc(S(=O)(=O)NCc2cccn2Cc2cccc(C)c2)cc1`, the max response, negative = inhibition is -9.31%.
`CCOc1ccc(N(CC(=O)OC)S(=O)(=O)c2c(C)noc2C)cc1`: the Potency is 89.1 µM (active).
On to `COc1ccccc1-c1noc(CSc2nnc(-c3ccccc3)n2-c2ccc(C)c(C)c2)n1`, for which the max response, negative = inhibition is 5.39%.
On the same count and under the same terms, the result for `COc1ccc(Cc2n[nH]c(=S)n2NC(=O)Nc2ccc(C)cc2)cc1` reads -6.31%.
As for `C=C1C(=CC=C2CCC[C@@]3(C)[C@@H]2CC[C@H]3[C@H](C)CCCC(C)C)C[C@@H](O)C[C@@H]1O`, the max response, negative = inhibition is 8.33%.
Take `COc1ccc(-n2ccnc(NCCc3ccc(Cl)cc3)c2=O)cc1OC`: the max response, negative = inhibition was 6.6%.
On the same count and under the same terms, the result for `CCOc1ccc(NC(=O)CSc2c3c(nc4ccccc24)CCCC3)cc1` reads 0.351%; that for `CN(C)c1nc(NN)nc(Nc2ccc(F)cc2)n1`, -11.3%.
`O=C(Nc1ccccc1-c1nnn(CC(=O)N2CCN(c3ccccc3)CC2)n1)c1cccs1`: the max response, negative = inhibition was -0.102%.
Take `CN(C)C(=O)N=NC(=O)N(C)C`: the Potency was 20 µM (active).
For `Cc1ccc(O)c(NC(=O)CCS(=O)(=O)c2nc(-c3ccc4c(c3)OCO4)cc(C(F)(F)F)n2)c1`, the Potency is 50.1 µM (active).
For `Cc1cc(C)cc(Oc2nc3c(C)cccn3c(=O)c2/C=C(\C#N)C(=O)NC2CCS(=O)(=O)C2)c1` (stereo not drawn), the Potency is 20 µM (active).
With `Cc1ccc(Cn2c(=O)n(CCCC(=O)NCc3ccccc3Cl)c(=O)c3ccccc32)cc1`, the Potency was 89.1 µM (active).
For `O=C1c2ccccc2C(=O)N1c1ccc(S(=O)(=O)N2CCOCC2)c2ccccc12`, the max response, negative = inhibition was -4.23%.
In the case of `O=C(O)[C@@H](S)[C@H](S)C(=O)O`, the Potency is 17.8 µM (active).
In the case of `COc1cc(C(=O)N2CCN(C(=O)COc3cccc(C)c3)CC2)cc(OC)c1OC`, the max response, negative = inhibition was -6.68%.
As for `CCN(CC)c1nn2c(=O)c(C(=O)NCCc3ccccc3)cnc2s1`, the max response, negative = inhibition was 2.65%.
The same measure, in the same setting: next, `COc1cc(OC)c(C2C=C(C(=O)O)Nc3ncnn32)cc1OC` (stereo not drawn): -29.8%.
On to `CC(NC(=O)c1cc2c(=O)n3ccccc3nc2n(C(C)C)c1=N)c1ccccc1` (stereo not drawn), for which the max response, negative = inhibition is -2.71%.
`CC(C)(C)c1ccc(C(=O)N2CCC(c3nc(-c4ccc(S(=O)(=O)N5CCCC5)cc4)no3)CC2)cc1`: the max response, negative = inhibition was -2.01%.
Still for that read-out and setting: the result for `O=C(CN1CCOCC1)N/N=C/c1ccc(-c2ccc(Br)cc2)o1` reads 13.8%.
Same read-out and setting: the result for `CC(C)(C)SCCNC(=O)c1cccc([N+](=O)[O-])c1` reads -16.4%; that for `CCOC(=O)C1=NOC(Cn2cc(C(C)=O)c(=O)[nH]c2=O)C1` (stereo not drawn), 1.11%.
In the case of `O=C(Nc1cccc(Cl)c1)c1csnn1`, the max response, negative = inhibition was -5.14%.
For `COc1ccc(N(CC(=O)Nc2cc(OC)ccc2OC)S(=O)(=O)c2c(C)noc2C)cc1`, the max response, negative = inhibition was 5.52%.
Still for that read-out and setting: next, `CC(=O)NCC(O)c1ccc([N+](=O)[O-])cc1` (stereo not drawn): -16.9%.
In the case of `CCOc1cc(C(=S)N2CCOCC2)ccc1OS(=O)(=O)c1ccc(Br)cc1`, the max response, negative = inhibition was -11.5%.
Same read-out and setting: next, `O=C(O)c1ccc(Nc2nc(-c3ccccc3)c3cc(Br)ccc3n2)cc1`: -8.21%.
As for `COc1ccc(/C=C/C(=O)c2cc(Br)ccc(=O)c2O)cc1`, the Potency is 50.1 µM (active).
On to `FC(F)(F)C1CCCN(c2nsc3ccccc23)C1` (stereo not drawn), for which the Potency was 20 µM (active).
Take `Cc1cccc(N2C(=O)c3ccc(C(=O)Nc4cccc(C(=O)O)c4)cc3C2=O)c1`: the max response, negative = inhibition was 13.1%.
Take `Cc1ccnc(-n2sc3ccccc3c2=O)n1`: the Potency is 25.1 µM (active).
As for `O=C(c1ccc(CSc2ccccc2)cc1)N1CCCCCC1`, the max response, negative = inhibition is -7.06%.
Same read-out and setting: next, `COc1ccc(CCNC(=O)c2ccc3c(c2)nc(C)n3-c2ccc(Br)cc2)cc1OC`: 12.9%.
Consider `Cc1ccc(-n2nc(-c3ccco3)cc2C(=O)NCc2cccnc2)cc1`, for which the Potency is 70.8 µM (active).
Turning to `COc1ccccc1N1CCN(/N=C/c2ccc(O)cc2O)CC1`, the max response, negative = inhibition is -16.7%.
As to `c1ccc(Cn2nnc3c(N4CCCCC4)ncnc32)cc1`, the max response, negative = inhibition was 7.87%.
The same measure, in the same setting: the result for `COc1ccc(-c2nc3sc(CCNS(=O)(=O)c4ccc(F)c(C)c4)c(C)n3n2)cc1` reads 16%.
Still for that read-out and setting: next, `COc1ccc2[nH]c3c(c2c1)CCN(C(=O)CCC1CCCC1)C3c1ccc(F)cc1` (stereo not drawn): 12.3%.
`CCOC(=O)c1ccc(N2C(=O)c3n[nH]c(-c4ccco4)c3C2c2ccc(O)cc2)cc1` (stereo not drawn): the max response, negative = inhibition was -8.24%.
Same read-out and setting: the result for `CC1(C)Cc2ccccc2-c2[nH]c(=S)[nH]c(=O)c21` reads -2%; that for `Cc1sc2ncn(CC(=O)N3CCN(c4ccc(F)cc4)CC3)c(=O)c2c1S(=O)(=O)N1CCN(c2ncccn2)CC1`, -10.1%; that for `COc1ccc(CNC(=O)C2CCN(C(=O)c3ccco3)CC2)cc1`, 3.03%.
Same read-out and setting: the result for `Cc1csc(NC(=O)c2ccc(-c3ccc(Cl)cc3Cl)o2)n1` reads -1.72%.
For `C=CCOc1ccc(/C=C2/C(=O)ON=C2C)cc1OCC`, the Potency was 79.4 µM (active).
For `Cc1ccc(CS(=O)(=O)c2ncc(Cl)c(C(=O)Nc3nnc(C)s3)n2)cc1`, the Potency is 25.1 µM (active).
`CCOC(=O)c1ccc(NC(=O)C2CC(=O)N(c3ccc4c(c3)OCCO4)C2)cc1` (stereo not drawn): the max response, negative = inhibition was -6.01%.
The same measure, in the same setting: the result for `CCCCNC(=O)Cn1c(SCc2cccc(Cl)c2)nc2ccncc21` reads -15.1%.
On the same count and under the same terms, the result for `CCOc1cc(/C=C(\C#N)C(=O)Nc2ccccc2C)ccc1OCc1cc(=O)n2nc(CC)sc2n1` reads -13.9%.
On the same count and under the same terms, next, `COC(=O)c1ccc(NC(=O)CSc2n[nH]c(-c3ccccc3)n2)cc1`: 9.27%.
Consider `Clc1cccc(-c2nc3nc4ccccc4nc3n2Cc2ccco2)c1`, for which the max response, negative = inhibition was 4.83%.
Still for that read-out and setting: next, `O=C1CC(c2ccccc2)CC2=C1C(c1ccco1)n1nc(C(F)(F)F)nc1N2` (stereo not drawn): -0.088%.
The same measure, in the same setting: next, `CCc1ccc(NC(=O)C2CCCN2S(=O)(=O)c2ccc3nc(-c4ccccc4)[nH]c3c2)cc1` (stereo not drawn): 14.5%.
The same measure, in the same setting: the result for `Cc1ccc(F)cc1NC(=O)CCSc1nc(-c2ccco2)cc(C(F)(F)F)n1` reads 7.81%.
For `COc1ccc(CNc2nc(-c3ccc(Cl)cc3)nn2S(=O)(=O)c2ccc(C)cc2)cc1`, the max response, negative = inhibition was -0.454%.
The same measure, in the same setting: next, `CN(c1ccccc1)S(=O)(=O)c1cc(C(=O)Nc2nc3ccccc3[nH]2)ccc1Cl`: 22.7%; `COc1cc(/C=C2\SC(=O)NC2=O)ccc1OCc1ccc(Cl)nc1`: 3.39%.
On the same count and under the same terms, next, `CCCC(=O)Nc1ccc(NC(=O)c2sc3ccccc3c2Cl)cc1`: 1.71%.
For `Cc1ccc(NC(=O)Cc2ccc(NC(=O)N3CCCCc4ccccc43)cc2)cc1`, the max response, negative = inhibition was 6.32%.
Take `COc1ccc2c(c1)C=C(C(=O)NCc1cc(Br)ccc1OC)CO2`: the max response, negative = inhibition was 8.92%.
Same read-out and setting: next, `Cc1c(-c2nc(-c3ccc4c(c3)OCO4)no2)nnn1-c1ccc(Br)cc1F`: 14.1%; `CCC(=O)N1N=C(c2ccc(OC)cc2)CC1c1cn(-c2ccccc2)nc1-c1cccs1` (stereo not drawn): -4.57%.
Still for that read-out and setting: next, `CC(=O)c1c(C)oc2ccc(NS(=O)(=O)c3ccc(C(=O)O)cc3)cc12`: 11.8%.
On the same count and under the same terms, the result for `Cc1cc(C)cc(-n2ccnc2SCC(=O)Nc2nc3ccccc3s2)c1` reads -5.28%; that for `COc1cc(OC)cc(C(=O)NCCc2csc3nc(-c4ccccc4F)nn23)c1`, 1.56%.
For `CC1CCN(C(=O)c2ccc3c(c2)NC(=O)CN3)CC1`, the max response, negative = inhibition is 8.33%.
The same measure, in the same setting: next, `Cc1ccc(-c2noc(-c3nnn(-c4cccc(C(F)(F)F)c4)c3N)n2)cc1`: 7.83%; `CCOC(=O)c1c(C)[nH]c(CCC(=O)NCCCN2CCN(c3cc(C)ccc3C)CC2)c1C`: 1.52%.
In the case of `CCOc1cc(CNC(=O)c2sc3ncnc(N(C)C4CCCCC4)c3c2C)ccc1OC`, the max response, negative = inhibition is 5.17%.
Regarding `CC1=C/C(=N\OS(=O)(=O)c2ccccc2)C=CC1=O`, the Potency was 31.6 µM (active).
For the compound `O=C(/C=C/c1ccccc1)c1ccccc1O`, the Potency is 17.8 µM (active).
`CCCCC(=O)NC(c1ccc(OC)c(OC)c1)c1ccc2cccnc2c1O` (stereo not drawn): the max response, negative = inhibition was 6.08%.
The same measure, in the same setting: the result for `CCC1CCCCN1Cc1c(O)ccc2c(=O)c(Oc3ccccc3Cl)c(C(F)(F)F)oc12` (stereo not drawn) reads -11.4%.
For `O=C1C=C(c2ccc(Cl)cc2)C(=O)N1Nc1ccccc1`, the Potency is 22.4 µM (active).
Turning to `O=C1NC(c2ccc(-c3ccccc3[N+](=O)[O-])o2)C(C(=O)c2ccc(Cl)cc2)C(O)(C(F)(F)F)N1` (stereo not drawn), the max response, negative = inhibition was -20.1%.
Same read-out and setting: next, `O=C(Nc1ccc2nc(SCCOc3ccccc3Cl)sc2c1)c1ccco1`: 5.06%.
